# Measurements published in PubChem BioAssay AID1159580 (chemical genetic matrix, 2015).
# Several values for one entry are separate records, joined by “and”; a condition that tells them apart may be missing. Equal values may be shown once. About 2,000 (36%) of roughly 5,500 compounds were called active. Inconclusive results (about 18%) are left out. No stated cut-off is given here; in the data, active means normalized growth mostly below about 0.91 (no sharp cut-off); inconclusive means no clear call, values can overlap the other calls; inactive means mostly above about 0.92. Some of the results follow.
# Assay: chemical genetic growth profiling, strain panel (AID 1159580);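 further: tested at 20 µM; growth read once vehicle control cultures reached saturation at 30 °C; 1 = growth at the plate median or of vehicle wells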
# Conditions: S. cerevisiae deletion strains, growth OD
compound,measurement,setting,value
CCC(=O)O[C@H]1[C@H](O[C@@H]2[C@@H](C)[C@H](O[C@H]3C[C@@](C)(OC)[C@@H](O)[C@H](C)O3)[C@@H](C)C(=O)O[C@H](CC)[C@@](C)(O)[C@H](O)[C@@H](C)C(=O)[C@H](C)C[C@@]2(C)O)O[C@H](C)C[C@@H]1N(C)C,normalized growth,"locus YAL013W, strain DEP1, stronger effect = lower value",0.996 (inactive)
same,normalized growth,"locus YAL021C, strain ccr4, stronger effect = lower value",0.958 (inactive)
same,normalized growth,"locus YAL026C, strain drs2, stronger effect = lower value",0.942 (inactive)
same,normalized growth,"locus YAL030W, strain snc1, stronger effect = lower value",0.984 (inactive)
same,normalized growth,"locus YBL061C, strain skt5, stronger effect = lower value",0.973 (inactive)
same,normalized growth,"locus YBR009C, strain hhf1, stronger effect = lower value",0.797 (active)
same,normalized growth,"locus YBR021W, strain FUR4, stronger effect = lower value",0.232 (active)
same,normalized growth,"locus YBR023C, strain chs3, stronger effect = lower value",0.894 (active)
same,normalized growth,"locus YBR171W, strain sec66, stronger effect = lower value",1.01 (inactive)
same,normalized growth,"locus YBR229C, strain ROT2, stronger effect = lower value",1.02 (inactive)
same,normalized growth,"locus YBR231C, strain swc5, stronger effect = lower value",0.836 (active)
same,normalized growth,"locus YBR279W, strain paf1, stronger effect = lower value",0.911 (active)
same,normalized growth,"locus YCL011C, strain gbp2, stronger effect = lower value",0.823 (active)
same,normalized growth,"locus YCL016C, strain dcc1, stronger effect = lower value",0.912 (active)
same,normalized growth,"locus YCL029C, strain bik1, stronger effect = lower value",0.988 (inactive)
same,normalized growth,"locus YCL061C, strain MRC1, stronger effect = lower value",0.949 (inactive)
same,normalized growth,"locus YCL069W, strain vba3, stronger effect = lower value",0.899 (active)
same,normalized growth,"locus YCR088W, strain abp1, stronger effect = lower value",1.02 (inactive)
same,normalized growth,"locus YDL005C, strain med2, stronger effect = lower value",0.984 (inactive)
same,normalized growth,"locus YDL035C, strain GPR1, stronger effect = lower value",0.915 (inactive)
same,normalized growth,"locus YDL040C, strain nat1, stronger effect = lower value",1.01 (inactive)
same,normalized growth,"locus YDL074C, strain BRE1, stronger effect = lower value",0.809 (inactive)
same,normalized growth,"locus YDL101C, strain DUN1, stronger effect = lower value",0.959 (inactive)
same,normalized growth,"locus YDL134C, strain PPH21, stronger effect = lower value",0.91 (inactive)
same,normalized growth,"locus YDL185W, strain tfp1, stronger effect = lower value",1.01 (inactive)
same,normalized growth,"locus YDL192W, strain arf1, stronger effect = lower value",1 (inactive)
same,normalized growth,"locus YDR001C, strain nth1, stronger effect = lower value",1.02 (inactive)
same,normalized growth,"locus YDR069C, strain doa4, stronger effect = lower value",1.04 (inactive)
same,normalized growth,"locus YDR101C, strain arx1, stronger effect = lower value",1 (inactive)
same,normalized growth,"locus YDR137W, strain rgp1, stronger effect = lower value",1.18 [resistant] (active)
same,normalized growth,"locus YDR159W, strain sac3, stronger effect = lower value",0.826 (active)
same,normalized growth,"locus YDR162C, strain NBP2, stronger effect = lower value",0.944 (inactive)
same,normalized growth,"locus YDR195W, strain ref2",1.22 [resistant] (active)
same,normalized growth,"locus YDR297W, strain sur2, stronger effect = lower value",0.942 (inactive)
same,normalized growth,"locus YDR318W, strain mcm21, stronger effect = lower value",0.99 (inactive)
same,normalized growth,"locus YDR334W, strain swr1, stronger effect = lower value",0.957 (inactive)
same,normalized growth,"locus YDR335W, strain msn5, stronger effect = lower value",0.877 (active)
same,normalized growth,"locus YDR388W, stronger effect = lower value",0.972 (inactive)
same,normalized growth,"locus YDR392W, strain spt3, stronger effect = lower value",0.292 (active)
same,normalized growth,"locus YDR502C, strain sam2, stronger effect = lower value",1.01 (inactive)
same,normalized growth,"locus YEL003W, strain gim4, stronger effect = lower value",0.862 (active)
same,normalized growth,"locus YEL037C, strain rad23, stronger effect = lower value",0.971 (inactive)
same,normalized growth,"locus YEL061C, strain CIN8 (second series), stronger effect = lower value",0.875 (active)
same,normalized growth,"locus YEL061C, strain CIN8, stronger effect = lower value",0.97 (inactive)
same,normalized growth,"locus YER015W, strain faa2, stronger effect = lower value",0.975 (inactive)
same,normalized growth,"locus YER016W, strain bim1, stronger effect = lower value",0.965 (inactive)
same,normalized growth,"locus YER110C, stronger effect = lower value",0.967 (inactive)
same,normalized growth,"locus YER111C, strain swi4, stronger effect = lower value",0.867 (active)
same,normalized growth,"locus YER155C, strain BEM2 (second series), stronger effect = lower value",0.32 (active)
same,normalized growth,"locus YER155C, strain BEM2, stronger effect = lower value",1.03 (inactive)
same,normalized growth,"locus YER167W, strain BCK2, stronger effect = lower value",0.971 (inactive)
same,normalized growth,"locus YFR010W, strain ubp6, stronger effect = lower value",0.911 (inactive)
same,normalized growth,"locus YGL078C, strain dbp3, stronger effect = lower value",0.995 (inactive)
same,normalized growth,"locus YGL086W, strain mad1, stronger effect = lower value",0.994 (inactive)
same,normalized growth,"locus YGL167C, strain pmr1, stronger effect = lower value",1 (inactive)
same,normalized growth,"locus YGL173C, strain kem1, stronger effect = lower value",0.938 (inactive)
same,normalized growth,"locus YGL227W, strain vid30, stronger effect = lower value",1.01 (inactive)
same,normalized growth,"locus YGL240W, strain doc1, stronger effect = lower value",0.731 (active)
same,normalized growth,"locus YGL248W, strain PDE1, stronger effect = lower value",0.918 (inactive)
same,normalized growth,"locus YGL253W, strain hxk2, stronger effect = lower value",0.671 (active)
same,normalized growth,"locus YGR078C, strain PAC10, stronger effect = lower value",0.797 (active)
same,normalized growth,"locus YGR135W, strain pre9, stronger effect = lower value",0.92 (inactive)
same,normalized growth,"locus YGR252W, strain gcn5, stronger effect = lower value",0.695 (active)
same,normalized growth,"locus YHR013C, strain ard1, stronger effect = lower value",0.722 (active)
same,normalized growth,"locus YHR027C, strain rpn1, stronger effect = lower value",1 (inactive)
same,normalized growth,"locus YHR030C, strain SLT2, stronger effect = lower value",1.02 (inactive) and 0.875 (inactive)
same,normalized growth,"locus YHR079C, strain IRE1 (second series), stronger effect = lower value",1.01 (inactive)
same,normalized growth,"locus YHR079C, strain IRE1, stronger effect = lower value",0.874 (inactive)
same,normalized growth,"locus YHR094C, strain hxt1, stronger effect = lower value",1.01 (inactive)
same,normalized growth,"locus YHR129C, strain ARP1, stronger effect = lower value",0.99 (inactive)
same,normalized growth,"locus YHR142W, strain chs7, stronger effect = lower value",0.7 (active)
same,normalized growth,"locus YHR200W, strain rpn10, stronger effect = lower value",1.01 (inactive)
same,normalized growth,"locus YIL066C, strain RNR3, stronger effect = lower value",0.8 (active)
same,normalized growth,"locus YIL073C, strain SPO22, stronger effect = lower value",1.05 (inactive)
same,normalized growth,"locus YIL125W, strain kgd1, stronger effect = lower value",1.02 (inactive)
same,normalized growth,"locus YIR030C, strain dcg1, stronger effect = lower value",1.02 (inactive)
same,normalized growth,"locus YJL092W, strain hpr5, stronger effect = lower value",1.01 (inactive)
same,normalized growth,"locus YJL095W, strain BCK1 (second series), stronger effect = lower value",0.993 (inactive)
same,normalized growth,"locus YJL095W, strain BCK1, stronger effect = lower value",0.975 (inactive) and 0.864 (active)
same,normalized growth,"locus YJL115W, strain asf1, stronger effect = lower value",1.03 (inactive)
same,normalized growth,"locus YJL129C, strain trk1, stronger effect = lower value",0.7 (active)
same,normalized growth,"locus YJL134W, strain LCB3, stronger effect = lower value",1.02 (inactive)
same,normalized growth,"locus YJL154C, strain vps35, stronger effect = lower value",1.01 (inactive)
same,normalized growth,"locus YJL164C, strain tpk1, stronger effect = lower value",0.832 (active)
same,normalized growth,"locus YJL166W, strain qcr8, stronger effect = lower value",0.813 (active)
same,normalized growth,"locus YJL168C, strain set2, stronger effect = lower value",1.01 (inactive)
same,normalized growth,"locus YJL187C, strain SWE1 (second series), stronger effect = lower value",0.967 (inactive)
same,normalized growth,"locus YJR043C, strain POL32, stronger effect = lower value",0.832 (active)
